Source: PubChem BioAssay (several laboratories)
SKKanGAS inh – SKKanGAS growth inhibition; S. pyogenes SKKanGAS, kanamycin growth, BacTiter-Glo, 6 h; 300,000 compounds, 1.3% hits; inhibition, % at 7.5 µM;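 active means mean replicate score, as percent of positive control median, at least 50; inconclusive means mean below 50 but one replicate at or above 50; inactive means mean and every replicate below 50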;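 further: strain carries kanamycin resistance gene driven by streptokinase promoter and grows in 40 µg/ml kanamycin; loss of luminescence reflects streptokinase promoter inhibition or plain growth inhibition; 0% = median of DMSO wells and 100% = positive control at its reference dose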
Beta cell apopt – blocks beta cell apoptosis; INS-1E cytokine-induced death, ATP luminescence, 48 h; percent of positive-control rescue, neutral wells zero; protection from apoptosis, % (test concentration not listed); 300,000 compounds, 0.8% hits;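 active means Every replicate reaches about 75%, or at least half do and their mean reaches it too, limit read from the data; inconclusive means At least half of replicates reach the limit but their mean does not; inactive means Under half of replicates reach the limit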;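 further: 0% = cytokine-treated negative control wells and 100% = positive control rescue; higher means more ATP so stronger rescue from cytokine killing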
CSC inhib – blocks cancer stem cells | cancer stem cell-like cells viability, luminescence | inhibition, % at 7.5 µM | 300,000 compounds, 1.1% hits | AID 2717; in the data active means inhibition above about 75%; inconclusive means no clear call, values can overlap the other calls; tested in HMLE shEcad cells
PP5 primary – blocks human protein phosphatase 5 activity; P53041; 320,000 compounds, 0.18% hits; AID 1987; purified PP5c, OMFP substrate fluorescence; inhibition, % at 6.7 µM;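 active means inhibition above the campaign's mean inhibition across all tested compounds plus 3 SD, cut at about 9.5% in these data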;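 further: 0% = DMSO only and 100% = 100 µM cantharidin control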
Target sequence (P53041 whole entry, looked up): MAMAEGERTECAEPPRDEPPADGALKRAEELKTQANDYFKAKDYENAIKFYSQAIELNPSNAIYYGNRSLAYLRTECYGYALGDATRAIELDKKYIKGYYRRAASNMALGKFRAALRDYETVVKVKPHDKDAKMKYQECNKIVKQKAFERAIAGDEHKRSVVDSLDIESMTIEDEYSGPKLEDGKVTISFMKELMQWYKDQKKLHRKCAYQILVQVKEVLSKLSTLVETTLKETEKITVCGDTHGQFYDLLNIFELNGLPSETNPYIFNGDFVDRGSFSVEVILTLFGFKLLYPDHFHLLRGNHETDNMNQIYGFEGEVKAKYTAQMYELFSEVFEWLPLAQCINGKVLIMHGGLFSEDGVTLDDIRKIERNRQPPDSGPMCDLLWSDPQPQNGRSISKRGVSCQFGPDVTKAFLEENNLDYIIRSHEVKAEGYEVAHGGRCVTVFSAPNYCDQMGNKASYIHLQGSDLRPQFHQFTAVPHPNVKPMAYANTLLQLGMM
PP1 inh – blocks human PP1-alpha phosphatase, a PP5 counter-screen; purified PP1alpha, OMFP fluorescence; inhibition, % at 6.7 µM; 320,000 compounds, 0.9% hits; AID 2235;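 active means inhibition above the mean inhibition of all tested compounds plus 3 SD, computed separately for each screening campaign, cut at about 15% in these data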
Starred values were filed as active, the others as inactive; ? = inconclusive; . = not tested or not shown. A selection: hits, their analogues and other compounds. The true share with any hit is near 3.1%.

SMILES | SKKanGAS inh | Beta cell apopt | CSC inhib | PP5 primary | PP1 inh
CCN1CCCC1CNC(=O)CN(C)S(=O)(=O)c1ccc(Cl)cc1 (stereo not given) | -5 | 1 | 7 | 2 | 0
FC(F)(F)c1cccc(-c2nc3nc(Cl)c(Cl)nc3[nH]2)c1 | ? | 99* | 76* | 1 | 2
CCCCCc1cc(=O)oc2c(C(CCN3CCCC(C)C3)c3ccc(OC)cc3)c(OC)cc(OC)c12 (stereo not given) | -2 | 109* | 102* | 7 | 12
COc1ccc(-c2cn(-c3ccc(OC)cc3)c3[n+]2-c2ccccc2CC3)cc1 | -26 | 132* | 35 | -1 | 0
Clc1cccc(CN2CCc3c([nH]c4ccccc34)C2)c1Cl | 20 | -2 | 111* | 4 | 5
NS(=O)(=O)c1ccc(CCNC(=O)CCc2nc3sc4c(c3c(=O)[nH]2)CCCC4)cc1 | 11 | 2 | 1 | 2 | -6
CCCCCc1cc(=O)oc2c(C(CCN3CCCC3)c3ccc(N(C)C)cc3)c(OC)cc(OC)c12 (stereo not given) | 14 | 8 | 17 | 0 | 5
CC(C)Oc1ccc(C(=O)/C=C2/C(=O)Nc3ccccc32)cc1 | 12 | 10 | 102* | 1 | 5
Nc1c(S(=O)(=O)c2ccccc2)c2nc3ccccc3nc2n1/N=C/c1cccc(O)c1 | 56* | 14 | 104* | 3 | -4
COc1cccc(/C=N/NC(=O)c2cc(-c3ccccn3)nc3ccccc23)c1O | . | 93* | 17 | 0 | 14
Cc1cc(C(F)F)nn1CC(=O)NC1C(=O)N2C(C(=O)O)=C(CSc3nnnn3C)CSC12 (stereo not given) | 119* | 1 | -2 | -1 | -2
Brc1ccc(-c2ccc(CNCc3ccccn3)o2)cc1 | 67* | 1 | 6 | 2 | 8
Cc1ccc(C)c2c(N)c3c(nc12)CCCCC3 (tested in a mixture with another compound) | -17 | 1 | 3 | 0 | -4
CC1(c2ccccc2)NC(=O)N(CC(=O)N2CCN(S(=O)(=O)c3c(F)cccc3F)CC2)C1=O (stereo not given) | . | 2 | 6 | . | .
Cc1nc(Nc2cccc(C(C)O)c2)c2nnn(Cc3ccc(F)cc3)c2n1 (stereo not given) | 2 | 0 | 1 | 2 | -1
COc1ccc(NC(=S)NC(=O)/C=C/c2cccs2)cc1 | -3 | -1 | -9 | 2 | -1
Cc1ccc2[nH]c(C(=O)N/N=C/c3ccccc3O)c(C)c2c1 | 101* | 86* | 38 | 3 | 6
CCOC(=O)CS(=O)(=O)c1nc(-c2ccc(F)cc2)cc(C(F)(F)F)n1 | -2 | . | 99* | 5 | -1
CC(=O)c1cccc(Nc2cc(C)nc3c(C)cc(C)cc23)c1 | -11 | 18 | 1 | -1 | -3
CC1(C)CC(=O)C(C(=O)c2ccccc2)C(=O)C1Cl (stereo not given) | 6 | -2 | 2 | 0 | 0
O=C(N/N=C/c1ccc([N+](=O)[O-])o1)c1ccc(O)cc1 | 27 | 100* | -18 | 3 | 0
Oc1ccc(N=Nc2ccc3c(c2)OCCO3)c(O)c1 | -4 | 4 | 84* | 5 | 1
O=C(Nn1cnnc1)c1ccc(Cl)cc1 | 0 | -4 | 1 | 9.6* | 0
CC(C)CC(=O)NC(=S)NNC(=O)c1ccc([N+](=O)[O-])cc1 | 20 | 18 | -9 | 1 | -1
O=C(Nc1cccc(C(F)(F)F)c1)Oc1ccc(Cl)c2cccnc12 | 99* | 115* | 43 | 3 | -5
SMILES | SKKanGAS inh | Beta cell apopt | CSC inhib | PP5 primary | PP1 inh
CCC(C)c1ccccc1NC(=O)COC(=O)c1ccc2[nH]c3c(c2c1)CCCC3 (stereo not given) | 4 | 7 | 107* | 3 | 1
COc1ccccc1Oc1ccc2c(c1)C(=O)N(CC1CCCO1)C2=O (stereo not given) | -7 | 3 | -17 | 1 | -3
CC1CCC(C(C)C)C(OC(=O)C[n+]2cc(-c3ccc(Cl)cc3)n3c2CCCCC3)C1 (stereo not given) | 22 | 106* | -4 | 3 | 1
O=C(NCc1cccnc1)c1ccc(NC(=O)c2ccc(Br)cc2)cc1 | -1 | 140* | 85* | 1 | 3
CCc1cc(-c2nc(N)ncc2-c2ccc(Br)cc2)c(O)cc1OC | 64* | 7 | ? | -3 | 6
Cc1nnsc1-c1onc(C)c1C(=O)Nc1cc(Cl)cc(Cl)c1 | 27 | 77* | 25 | 4 | -1
Cc1cc(C)c(C)c(S(=O)(=O)N2CCN(c3ncnc4ccccc34)CC2)c1C | . | 104* | 34 | 0 | -3
N#C/C(=C\c1ccc(-c2ccc(F)cc2)o1)C(=O)Nc1nc(-c2cccs2)cs1 | 8 | 1 | 12 | 2 | 15*
CCN1CCCC1CNc1ccc(S(C)(=O)=O)cc1[N+](=O)[O-] (stereo not given) | -2 | 0 | -4 | -2 | -1
Cc1csc2nc(O)c(C(=O)NCc3ccc4c(c3)OCO4)c(=O)n12 | 31 | -2 | 12 | -2 | 17*
O=c1[nH]c(CN2CCN(c3ccccn3)CC2)nc2c(Br)cc(Br)cc12 | 12 | -12 | 81* | 0 | -7
NC(=S)N/N=C/c1c(O)c(Br)cc2oc3c(c12)CCCC3 | 87* | 82* | 39 | -1 | -1
N#CC(c1cccc(Cl)c1)c1ccc2c(C(F)(F)F)cc(C(F)(F)F)nc2n1 (stereo not given) | 95* | 114* | 107* | 4 | 0
Nc1cc(-c2ccc(OC(F)(F)F)cc2)nn1-c1ccc(Cl)c(Cl)c1 | 67* | -10 | 82* | 0 | 1
CCn1c(=O)c(C(=O)Nc2ccccc2)c(O)c2ccccc21 | 2 | -6 | -18 | -1 | -3
CCCOc1ccc(Br)cc1CSC(=N)N | -8 | 99* | 26 | 2 | -7
COc1ccc(OC)c(-c2cc(C(=O)N/N=C/c3cc(OC)c(OC)cc3OC)c3ccccc3n2)c1 | 5 | -6 | -1 | 1 | -1
CCOC(CCn1c(SCC(=O)Nc2cc(C)on2)nc2ccccc2c1=O)OCC | 5 | 0 | -6 | 1 | 0
O=c1[nH]c(CSc2nc3ccccc3s2)nc2ccccc12 | 9 | 3 | -18 | 3 | -3
CC1CCC(NC(=O)c2cc(C3CC3)nn2-c2ccccc2)CC1 (stereo not given) | . | 1 | . | 2 | 3
O=C(N/C(=C/c1ccccc1F)C(=O)N1CCCCC1)c1ccccc1 | -3 | 4 | -10 | 2 | 1
CC(C)Sc1cc(N2CCCC2)nc(-c2ccccc2)n1 | 69* | 7 | 2 | 1 | 3
O=C(NCc1ccco1)c1ccc2c(c1)N(Cc1ccc(Cl)cc1)CCS2 | 26 | -13 | -1 | 3 | 8
C#CCOCCOCCOCCNc1nc(N2CCN(C(=O)[C@H](CCCCN)n3cc([C@@H](N)CC(C)C)nn3)CC2)nc(N2CCN(C(=O)[C@H](Cc3cc4ccccc4[nH]3)n3cc([C@@H](N)Cc4ccc(O)cc4)nn3)CC2)n1 | 1 | -2 | 5 | 4 | 17*
COc1ccc(S(=O)(=O)Nc2cc(SCC(=O)O)c(O)c3ccccc23)cc1 | 3 | 94* | 37 | 5 | 1
Cc1ccccc1NC(=O)CSc1ccc(-c2ccccn2)nn1 | -5 | -4 | 4 | 0 | -2
